Gli-Sufu block: blocks Gli-Sufu signaling in a luciferase reporter. Sufu-KO-LIGHT fibroblasts, Gli luciferase reporter luminescence. inhibition, % at 5 µM. 340,000 tested, 0.74% active. AID 588413;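 active = inhibition above about 55%, limit read from the data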
Beta apoptosis: blocks beta cell apoptosis; INS-1E cytokine-induced death, ATP luminescence, 48 h; percent of positive-control rescue, neutral wells zero; AID 435005; 300,000 tested, 0.8% active; protection from apoptosis, % (no concentration beside the values);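 active = Every replicate reaches about 75%, or at least half do and their mean reaches it too, limit read from the data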;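 note: higher means more ATP so stronger rescue from cytokine killing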
CSC inhib: cancer stem cell inhibition; cancer stem cell-like cells viability, luminescence; inhibition, % at 7.5 µM; 300,000 tested, 1.1% active; AID 2717; in the data active = inhibition above about 75%; tested in HMLE shEcad cells
Mdm2-MdmX inh: inhibitors of human Mdm2/MdmX interaction | O15151+Q00987 | 330,000 tested, 3% active | inhibition, % at 8 µM | AID 485346 | SaOS-2 split-luciferase Mdm2/MdmX complementation, luminescence;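 active = inhibition of at least 50% at 8 µM in the primary screen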
Target sequence (O15151 whole entry, looked up): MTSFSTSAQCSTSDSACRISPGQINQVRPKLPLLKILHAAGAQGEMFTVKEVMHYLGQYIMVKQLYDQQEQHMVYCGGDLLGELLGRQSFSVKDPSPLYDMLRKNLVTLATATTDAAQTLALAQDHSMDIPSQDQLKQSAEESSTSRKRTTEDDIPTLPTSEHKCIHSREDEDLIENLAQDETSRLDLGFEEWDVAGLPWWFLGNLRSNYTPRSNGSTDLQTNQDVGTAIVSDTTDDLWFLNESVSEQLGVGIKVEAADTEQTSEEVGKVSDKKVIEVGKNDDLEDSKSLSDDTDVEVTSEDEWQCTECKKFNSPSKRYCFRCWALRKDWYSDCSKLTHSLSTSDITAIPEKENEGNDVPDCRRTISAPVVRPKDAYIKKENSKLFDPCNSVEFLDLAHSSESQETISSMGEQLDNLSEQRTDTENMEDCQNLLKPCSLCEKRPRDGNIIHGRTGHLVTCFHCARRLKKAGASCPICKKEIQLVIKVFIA
Target sequence (Q00987 whole entry, looked up): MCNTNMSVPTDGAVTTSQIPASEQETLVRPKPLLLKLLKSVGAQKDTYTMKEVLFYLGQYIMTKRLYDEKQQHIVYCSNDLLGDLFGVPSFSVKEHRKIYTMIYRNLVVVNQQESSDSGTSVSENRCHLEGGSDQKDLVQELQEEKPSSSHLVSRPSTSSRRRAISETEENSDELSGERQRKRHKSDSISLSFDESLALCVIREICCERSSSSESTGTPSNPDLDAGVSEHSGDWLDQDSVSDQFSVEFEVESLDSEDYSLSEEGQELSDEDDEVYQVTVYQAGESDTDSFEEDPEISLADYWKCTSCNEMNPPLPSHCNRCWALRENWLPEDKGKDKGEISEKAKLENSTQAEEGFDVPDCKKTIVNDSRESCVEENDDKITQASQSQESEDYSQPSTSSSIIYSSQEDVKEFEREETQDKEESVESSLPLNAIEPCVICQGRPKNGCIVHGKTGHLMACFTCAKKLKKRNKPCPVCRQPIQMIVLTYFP
GRIN3A LBD mod: modulates the human NR3A ligand-binding domain; 340,000 tested, 2.5% active; AID 1259313; NR3A LBD differential scanning fluorimetry, Tm shift; 0% = protein alone, 100% = glycine-bound protein; Tm shift relative to glycine control, % at 25 µM;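 active = melting temperature shift of at least 10% of the positive control shift, at one fixed dose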
MPTP block: blocks calcium-induced mitochondrial swelling; 360,000 tested, 1.4% active; inhibition, % at 10 µM; isolated mouse mitochondria, Ca2+ swelling absorbance, 30 min;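 active = inhibition of 50% or more, scaled per plate between neutral and stimulator controls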
Large screens that a line does not name were inactive. This is a sample that favours compounds with a hit; in the whole collection about 6.6% have one here.

CC1=CC(C)(C)N2C(=O)C3(C(C#N)=C(N)OC4=C3C(=O)CCC4)c3c(C)c(C)cc1c32 (stereo unspecified)	none
ClCc1csc(-c2ccc(Cl)cc2)n1	GRIN3A LBD mod 13
CC(C)/C=C/CN1CCC(Oc2ccc(C(=O)N3CCCC3)cc2)CC1	none (no result: Gli-Sufu block, Beta apoptosis, GRIN3A LBD mod)
S=C(c1cn(CCOc2cccc3ccccc23)c2ccccc12)N1CCCC1	Beta apoptosis 105.2
COC(CNC(=O)c1ccc2c3c(onc13)-c1ccccc1C2=O)OC	CSC inhib 84
O=S(=O)(c1ccccc1)N(CC(O)Cn1c2ccccc2c2ccccc21)c1ccccc1 (stereo unspecified)	CSC inhib 94.7 (no result: Beta apoptosis)
O=c1c2ccccc2nc2c3ccccc3cnn12	none
COc1cccc2c1C1COC3C4CC(C(=O)O)C(C(C2)N13)N4C (stereo unspecified)	GRIN3A LBD mod 14 (no result: Beta apoptosis, CSC inhib, Mdm2-MdmX inh)
COc1cccc(C(C)(O)c2nc(-c3ccccc3)cs2)c1 (stereo unspecified)	none (no result: Gli-Sufu block, Beta apoptosis, CSC inhib, Mdm2-MdmX inh, GRIN3A LBD mod)
O=C(/C=C/c1ccc2c(c1)OCO2)NCCSCc1c(Cl)cccc1Cl	CSC inhib 98.4
COc1ccc(OCCC(=O)Nc2ccccc2)cc1	none
Oc1ccc(N=Nc2nc(-c3ccccc3)c(-c3ccccc3)[nH]2)cc1	CSC inhib 189.0
O=C(O)c1ccccc1N/N=C/c1c(Sc2nnnn2-c2ccccc2)nc2ccccn2c1=O	GRIN3A LBD mod 12
Cc1ccc(C2C=CC(C#N)=CN2Cc2ccccc2)cc1 (stereo unspecified)	none (no result: Gli-Sufu block, Beta apoptosis, CSC inhib, Mdm2-MdmX inh, GRIN3A LBD mod)
COC(=O)CN1C(=S)N(c2ccc(Cl)cc2)C(=O)C1CC(=O)Nc1ccc(F)cc1 (stereo unspecified)	GRIN3A LBD mod 27.4
Cc1cc(N/N=C\c2ccccc2)nc(-c2ccccc2O)n1	GRIN3A LBD mod 31
CC1CCCN(S(=O)(=O)c2ccc(NC(=O)Cn3nnc(-c4ccccc4F)n3)cc2)C1 (stereo unspecified)	GRIN3A LBD mod 11.6
COc1ccc(CNCCS(=O)(=O)NN2CCOCC2)cc1	GRIN3A LBD mod 16.8 (no result: Beta apoptosis, CSC inhib)
CN(C)C(=O)c1ccc(NC(=O)c2cccnc2)cc1	Beta apoptosis 96
CCN1CCCC1CNC(=O)c1ccc(Sc2ccccc2Cl)c([N+](=O)[O-])c1 (stereo unspecified)	none
COc1cccc(C(O)c2nc(/C=C/c3ccccc3)cs2)c1 (stereo unspecified)	none (no result: Gli-Sufu block, Beta apoptosis, CSC inhib, Mdm2-MdmX inh, GRIN3A LBD mod)
O=C(N[C@@H](Cc1ccccc1)C(=O)OCc1ccccc1)c1nc[nH]c1C(=O)N1CCNCC1	none
CCN(CC)S(=O)(=O)c1ccc(N/N=C/c2ccc(O)cc2)nc1	none (no result: CSC inhib)
O=C(CN1C(=O)NC(Cc2c[nH]c3ccccc23)C1=O)Nc1ccc(Br)cc1F (stereo unspecified)	GRIN3A LBD mod 12.4
Cn1c(SCC(=O)NCCc2ccccc2)ncc(C(=O)Nc2ccccc2)c1=O	none (no result: Beta apoptosis)
O=c1ncc(F)c[nH]1	none (no result: Gli-Sufu block, Mdm2-MdmX inh, GRIN3A LBD mod, MPTP block)
Cn1c(NCC(O)CO)nc2c1c(=O)n(Cc1ccc(Cl)c(Cl)c1)c(=O)n2C (stereo unspecified)	GRIN3A LBD mod 16.9
CCCCN(C(=O)CC1CCCCC1)c1c(N)n(CCCC)c(=O)[nH]c1=O	none (no result: Gli-Sufu block, Beta apoptosis, CSC inhib, Mdm2-MdmX inh, GRIN3A LBD mod)
CC(C)(CSc1ncccn1)NS(=O)(=O)c1ccccc1	none (no result: Beta apoptosis)
COc1ccc(C)cc1N=Nc1ccc(O)c2ncccc12	none (no result: Beta apoptosis, CSC inhib, Mdm2-MdmX inh)
O=C1CCCC[C@@H](CO)[C@H](O)C[C@H](c2ccccc2)O1	none (no result: Gli-Sufu block, Beta apoptosis, CSC inhib, Mdm2-MdmX inh, GRIN3A LBD mod)
CCN(C[C@H]1N[C@@](Cc2ccccc2)(C(=O)OC)[C@H]2C(=O)N(C)C(=O)[C@@H]12)S(=O)(=O)c1ccc(C(C)(C)C)cc1	none (no result: Beta apoptosis, CSC inhib)
CCCCCCSc1cccc(-c2nc3cc(C)ccn3c2NCc2ccccc2)c1	none
O=c1[nH]c(C(Cl)Cl)nc2sc3c(c12)CCN(Cc1ccccc1)C3	GRIN3A LBD mod 15.0 (no result: Mdm2-MdmX inh)
CCOC(=O)C(c1nc2ccccc2[nH]1)n1c(-c2ccccn2)nc2ccccc21 (stereo unspecified)	none (no result: Gli-Sufu block, Beta apoptosis, CSC inhib, Mdm2-MdmX inh, GRIN3A LBD mod)
COc1cccc(Cn2c3ccc(NC(=O)CCc4ccc(F)cc4)cc3c(=O)n2C)c1	none (no result: Gli-Sufu block, Beta apoptosis, CSC inhib, Mdm2-MdmX inh, GRIN3A LBD mod)
CCCC(C)(C)C(=O)N1CCC1(C)C(=O)Nc1cccc(OC)c1 (stereo unspecified)	none (no result: Gli-Sufu block, Beta apoptosis, CSC inhib, Mdm2-MdmX inh, GRIN3A LBD mod)
Cc1nn(Cc2ccccc2)c(C)c1/C=N/NC(=O)CNc1cccc(C(F)(F)F)c1	GRIN3A LBD mod 13
O=C(O)c1ccccc1C(=O)Nc1n[nH]c(=S)s1	GRIN3A LBD mod 14
O=C(N=Nc1c(O)[nH]c2ccc(Br)cc12)c1cc(-c2cccc3ccccc23)n[nH]1	GRIN3A LBD mod 16
N#C/C(=C(/O)CCl)c1nc2ccccc2[nH]1	CSC inhib 79
COc1cccc(NC(=O)c2ccc(-c3ccccc3[N+](=O)[O-])o2)c1	GRIN3A LBD mod 27.6
CSc1nsc(/C=C/Nc2ccc(Cl)cc2)c1C#N	none
O=C(Nc1ccccc1C(=O)O)c1cccc(S(=O)(=O)Nc2ccc(Br)cc2)c1	GRIN3A LBD mod 12
O=[N+]([O-])c1nn(-c2ccc3c(c2)OCCO3)n(O)c1=NCc1ccc(F)cc1Cl	none
O=c1[nH]c(O)c(/C=C2\C=Nc3ccc(Br)cc32)[nH]1	GRIN3A LBD mod 42
O=C(COc1cc(O)c2c(=O)cc(-c3ccccc3)oc2c1)c1ccccc1	none
O=C(Nc1ccc(-c2nc3ccccc3[nH]2)cc1)c1c(F)c(F)c(F)c(F)c1F	GRIN3A LBD mod 16
c1cn2c(-c3ccc(N4CCOCC4)cc3)cncc2n1	none (no result: Gli-Sufu block, Beta apoptosis, CSC inhib, Mdm2-MdmX inh, GRIN3A LBD mod)
CCOC(=O)c1cn(Cc2ccccc2)c2cc(C)nn2c1=O	GRIN3A LBD mod 11
O=C(CSc1nnc(NC(=O)C2CC2)s1)Nc1cccc(F)c1	GRIN3A LBD mod 14
COc1c(O)ccc(/C=C(\C#N)c2nc3ccccc3[nH]2)c1[N+](=O)[O-]	GRIN3A LBD mod 23
NC(=O)c1cc[n+](Cc2ccccc2Cl)cc1	none
CCN(CC(=O)NC1CCCC1)S(=O)(=O)c1ccc(Br)cc1	GRIN3A LBD mod 11.1
COC(=O)c1ccc(NC(=O)C(=O)N2CCN(C(=S)Nc3ccc(C)cc3)CC2)cc1	GRIN3A LBD mod 11
O=C(Nc1ccccn1)c1ccc(Br)c(S(=O)(=O)N2CCCC2)c1	none
CN(C)c1ccc(NC(=O)CN2CCC(NC(=O)C3CCCCC3)CC2)cc1	none
CCc1ccc(C(=O)NNc2ccc(Cl)cc2)cc1	CSC inhib 98.8 (no result: Gli-Sufu block)
O=C(CN1CCN(Cc2cccc(C(F)(F)F)c2)CC1)NCC(=O)Nc1ccc(F)c(F)c1F	none (no result: Beta apoptosis, CSC inhib, Mdm2-MdmX inh)
O=C(CC[C@H]1O[C@@H](n2ccc(=O)[nH]c2=O)[C@H](O)[C@@H]1O)NCCc1c[nH]c2ccccc12	none (no result: Gli-Sufu block, Beta apoptosis, CSC inhib, Mdm2-MdmX inh, GRIN3A LBD mod)
O=C(c1ccc(Sc2ccccc2)c([N+](=O)[O-])c1)N1CCOCC1	GRIN3A LBD mod 16.4
COc1ccc(C(=O)NCCc2c[nH]c3ccccc23)cc1	GRIN3A LBD mod 10.0
O=c1[nH]c(=O)n(-c2cc(Br)c(O)c(Br)c2)cc1Br	none
CS(=O)(=O)Nc1ccc(C2=NN(C(=O)c3ccco3)C(c3ccccc3)C2)cc1 (stereo unspecified)	GRIN3A LBD mod 12
COc1cccc(/C=N/NC(=O)CCCC(=O)Nc2ccc(Br)cc2)c1	GRIN3A LBD mod 20

Source: PubChem
